Measured values from PubChem BioAssay (NCI).
This is part of a sample that, as a whole, favours compounds with a hit. Of some 79,000 tested, about 15% had one in any assay. No stated cut-off is given here; in the data, active means growth inhibition above about 70%; inactive means the rest.

Key:
[1] = NCI Yeast Anticancer Drug Screen. Data for the rad50 strain (AID 155);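 further: 0% = growth of vehicle-only cultures of the same strain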; settings: S. cerevisiae rad50 strain growth inhibition; at 50.0 µM; hits give high values
Procedure, shortened: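 DNA repair mutant yeast, compound exposure, growth read-out; inhibition is taken relative to vehicle.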

[2] = NCI Yeast Anticancer Drug Screen. Data for the mec2-1 strain (AID 157); settings: S. cerevisiae mec2-1 strain, at 50.0 µM, hits give high values
Procedure, shortened: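 Readout is yeast growth inhibition, normalised to vehicle-treated controls, in the mec2-1 strain exposed to compound.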

[3] = NCI Yeast Anticancer Drug Screen. Data for the sgs1 mgt1 strain (AID 161);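 further: 0% = growth of cultures given vehicle only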; settings: S. cerevisiae sgs1 mgt1 strain, at 50.0 µM, hits give high values
Procedure, shortened: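 This yeast growth screen uses a strain with defined DNA-repair lesions; compound-treated growth is compared with vehicle-treated growth.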

[4] = NCI Yeast Anticancer Drug Screen. Data for the cln2 rad14 strain (AID 165);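 further: 0% = growth equal to vehicle treated cultures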; settings: S. cerevisiae cln2 rad14 strain, at 50.0 µM, hits give high values
Procedure, shortened: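 Relative to vehicle controls, growth inhibition of compound-treated cln2 rad14 yeast was recorded.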

[5] = NCI Yeast Anticancer Drug Screen. Data for the bub3 strain (AID 167); settings: S. cerevisiae bub3 mutant strain, at 50.0 µM, hits give high values
Procedure, shortened: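 In this screen, a yeast mutant lacking normal mitotic checkpoint function is challenged with compound. Relative growth versus vehicle gives the inhibition value.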

[6] = NCI Yeast Anticancer Drug Screen. Data for the mlh1 rad18 strain (AID 175); settings: S. cerevisiae mlh1 rad18 strain growth inhibition; at 50.0 µM; hits give high values
Procedure, shortened: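 Test agents were incubated with a yeast strain of defined genotype (DNA damage repair defect). Inhibition of growth was derived by comparison with vehicle-exposed cultures.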

Measured: growth inhibition

Nc1nc(Cc2ccccc2)nc2[nH]ncc12
inactive: [1] 3.85% | [2] 6.3% | [3] 3.2% | [4] -18.5% | [5] -8.9% | [6] -1.6%

CC(C(=O)c1ccccc1)C(=O)c1ccccc1
inactive: [1] -2.7% | [2] -13% | [3] -7.9% | [4] -9.95% | [5] -5.8% | [6] -1.65%

COC(=O)CC1C=CC(OC)[C@@]2(C)C(=O)C=C(C)C(=O)[C@@H]12 (stereo not given in full)
inactive: [1] 4.85% | [2] -1.95% | [3] 18.6% | [4] -16.6% | [5] 3.8% | [6] 3.15%

C1CC(CCC2CCNCC2)CCN1
inactive: [1] 1.6% | [2] 1.15% | [3] 4.15% | [4] -13.4% | [5] 11.7% | [6] 1.55%

CC(=O)Nc1ccc(/C=N/NC(N)=S)cc1
inactive: [1] 7.4% | [2] -7.35% | [3] 17% | [4] 12.4% | [5] 3.05% | [6] 13%

O=C(O)c1cnc2cc3c(cc2c1Nc1cccc(C(F)(F)F)c1)OCO3
inactive: [1] 29% | [2] -8.85% | [3] 5.15% | [4] 6.7% | [5] 29.4% | [6] 4.05%

CCOCCN(CCOCC)c1ncnc2[nH]ncc12
inactive: [1] 9.15% | [2] 5.15% | [3] 9.95% | [4] -25.2% | [5] 21.6% | [6] 10.6%

CSC1=Nc2cccnc2Nc2cscc21
inactive: [1] -9.25% | [2] -6% | [3] 22.1% | [4] 9.65% | [5] -3.8% | [6] 25.1%

C=CCOC(=O)OCCO
inactive: [1] 5.95% | [2] -0.55% | [3] -2.8% | [4] -34.5% | [5] -5.5% | [6] -15.9%

Cn1cnc(CC(=O)O)c1
inactive: [1] 4.85% | [2] -6.6% | [3] -12.5% | [4] 5.25% | [5] 11% | [6] -0.05%

CCOC(=O)C1(C(C)C)OC2(O)C3CCCN3C(=O)C(C(C)C)N2C1=O (stereo not given)
inactive: [1] 8.45% | [2] 10.5% | [3] -3% | [4] 20.3% | [5] 8.8% | [6] 17.4%

CC1(N)CC2CCC1C2 (stereo not given)
inactive: [1] -3.5% | [2] -1.25% | [3] 5% | [4] -14.2% | [5] -21.4% | [6] 2.75%

O=C(NC1CCCCC1)OC/C=C\c1ccccc1
inactive: [1] 7.2% | [2] -12.7% | [3] -7.8% | [4] -6.95% | [5] 12.3% | [6] 3.8%

CCOC(=O)c1c(NN)n[nH]c1C
inactive: [1] 8.95% | [2] 13.2% | [3] 24.4% | [4] 4% | [5] 7.1% | [6] 8.85%

O=C1Cc2c([nH]c3ccccc23)-c2cc(Br)ccc2N1
inactive: [1] 13.4% | [2] 6.85% | [3] -2% | [4] 2.9% | [5] 31.6% | [6] 2.9%

CC(C)(NC(=O)OCc1ccccc1)C(=O)OC(=O)C(C)(C)NC(=O)OCc1ccccc1
inactive: [1] -15.9% | [2] 21.1% | [3] 5.85% | [4] 13.8% | [5] 2.15% | [6] -19.4%

CC(=O)CC(OC(C)=O)C1=CCC2C(CC1C)OC(=O)C2C (stereo not given)
inactive: [1] 45.8% | [2] 9.8% | [3] -22.6% | [4] -0.65% | [5] -36.5% | [6] -56.6%

COc1ccc(C2=NOC3COC4C=CC=CC4OCC23)cc1 (stereo not given)
inactive: [1] -11.4% | [2] -22.1% | [3] -13.6% | [4] -17.9% | [5] -19.4% | [6] -18.6%

CC1(C)OC2COC3(COC(C)(C)O3)C(O)C2O1 (stereo not given)
inactive: [1] -9.05% | [2] 0.2% | [3] 4.15% | [4] -3.7% | [5] -6.2% | [6] -24.8%

CC(=O)NC1C(O)C(O)C(CO)OC1n1nc(SCc2ccccc2)c(=O)[nH]c1=O (stereo not given)
inactive: [1] 3.9% | [2] 11.9% | [3] -12.9% | [4] -5.65% | [5] -24.4% | [6] -36.5%
